Experimental data as given in the supplement of paper PMC10981050.
Where “and” joins values, the source holds several entries; their conditions need not be identical. Identical values can stand only once. Counter-ions that a name gives are not always drawn.

Assays:
Assay in all cases: cell viability relative to vehicle control; higher = less cytotoxic
Settings in all cases: 10 µM
[1] = tested on: K562
Summary of the method: (§1)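 CRISPR-edited mutant clones and isogenic wild-type clones from four leukaemia lines were screened against Selleck bioactive, kinase and epigenetic probe libraries, with identity-inconsistent compounds excluded. Each compound was acoustically dispensed at a single 10 µM dose into 384-well plates holding 2000 cells in 50 µL medium per well. After 48 h the supernatant was removed and CellTiter-Glo luminescence was read. Viability was expressed as percent of the on-plate vehicle control and analysed in Genedata Screener.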

[2] = tested on: MARIMO
Summary of the method: as §1

[3] = tested on: MOLM14
Summary of the method: as §1

[4] = tested on: OCI-AML2
Summary of the method: as §1

Compound	cell viability ([1]; SRSF2 genotype: SRSF2 P95H/wt)	cell viability ([1]; SRSF2 genotype: SRSF2 wt/wt) [%]	cell viability ([2]; SRSF2 genotype: SRSF2 P95H/wt) [%]	cell viability ([2]; SRSF2 genotype: SRSF2 wt/wt) [%]	cell viability ([3]; SRSF2 genotype: SRSF2 P95H/wt) [%]	cell viability ([3]; SRSF2 genotype: SRSF2 wt/wt) [%]	cell viability ([4]; SRSF2 genotype: P95H/wt) [%]	cell viability ([4]; SRSF2 genotype: wt/wt) [%]
O=C(NCc1ccncc1)C12CC3CC(C1)CC(c1ccc(Cl)cc1)(C3)C2	73.1% and 84.6%	72.3	75.4	74.2	61	57.4	64.5	55.1
Cc1noc(C)c1-c1ccc(-c2cc(C(N)=O)c(NC(N)=O)s2)c(O[C@H]2CCNC2)c1	101%	93.8	94.9	103	89.5	99.7	101	105
CN1CCN(CCCN2c3ccccc3Sc3ccc(C(F)(F)F)cc32)CC1 [Trifluoperazine 2HCl]	25.7% and 36.9%	46.2	52.5	50.8	45.9	58.7	47.6	46.7
CC(C)=CCc1cc2c(cc1O)oc(=O)c1c3ccc(O)cc3oc21 [Psoralidin]	98.2% and 95.7%	95.2	98	106	115	107	98	98.9
O=C1C(=O)c2ccccc2C(O)=C1C1CCC(c2ccc(Cl)cc2)CC1 (configuration not stated) [Atovaquone (Atavaquone)]	87.9% and 81.8%	79.7	87.9	95.8	84.7	88.7	84.8	90.1
CN(C)CCCC1(c2ccc(F)cc2)OCc2cc(C#N)ccc21 (configuration not stated) [Citalopram HBr]	98.3% and 92.9%	92.5	94.2	108	91.5	101	90.8	97.9
C[C@@H](c1nc(-c2ccc(C#N)cc2)cs1)[C@](O)(Cn1cncn1)c1cc(F)ccc1F [Isavuconazole]	45.7% and 47.6%	48.5	39.3	33	44.8	26	38.7	28
COc1ccc([C@@H]2OC[C@H]3[C@@H]2CO[C@@H]3c2ccc3c(c2)OCO3)cc1OC [Fargesin]	87.8% and 91.3%	92.7	84.8	86	97.2	94.5	88.6	80.4
NC(=O)CCCSc1nc(N)nc(-c2c(Cl)cc3c4c(cccc24)COC3)n1	18.9% and 27.3%	22.6	29.3	24.6	2.36	2.58	16.6	19.6
O=C(O)c1cc(O)ccc1O [Gentisic acid]	100% and 104%	99.6	101	105	101	102	102	111
CCCCCCCCCCCCCCCCCCCCCCCCCCCCO [1-Octacosanol]	107% and 110%	98.7	109	106	100	106	96.2	108
CCCCCCCCCCCCCCCCCC(=O)O [Stearic acid]	107% and 111%	107	107	109	105	108	96.4	103
O=C(O)C[C@H](O)C[C@H](O)/C=C/c1c(C2CC2)nc2ccccc2c1-c1ccc(F)cc1 [Pitavastatin calcium (Livalo)]	37.4% and 50.7%	34.6	25.3	34.4	32.9	48.4	1.41	4.89
CC(C)=CCC[C@](C)(O)[C@H]1CC[C@]2(C)[C@@H]1[C@H](O)C[C@@H]1[C@@]3(C)CC[C@H](O)C(C)(C)[C@@H]3[C@@H](O)C[C@]12C [(20S)-Protopanaxatriol]	90.2% and 89.5%	101	96.1	105	106	106	107	101
CC(C)NCC(O)c1ccc(NS(C)(=O)=O)cc1 (configuration not stated) [Sotalol HCl]	106% and 102%	95.7	101	109	104	102	106	102
c1ccc2c(Oc3nc(Nc4ccc(N5CCOCC5)cc4)c4ncn(C5CCCCC5)c4n3)cccc2c1 [Purmorphamine]	91.9% and 105%	98.2	86.5	94.4	45.9	48.7	58.9	64
O=C(O)C(O)Cc1ccc(O)c(O)c1 (configuration not stated) [Sodium Danshensu]	98.7% and 92.4%	95.5	95.5	107	96.4	98.8	93.7	104
CCOC(=O)c1ccc(NC(=O)O[C@H]2[C@H](OC(=O)Nc3ccc4c(c3)OCO4)[C@@H](OC(=O)Nc3ccc4c(c3)OCO4)[C@@H](OC)O[C@@H]2CO)cc1	89.5% and 99.2%	93.3	103	106	100	101	99.3	103
CCOCc1nc2c(N)nc3ccccc3c2n1CC(C)(C)O [Resiquimod]	94.5% and 96%	92.3	86	87.6	97.1	96.1	95.8	98.8
